# An excerpt weighted towards active compounds, which were near 18% of everything screened.
# TDP1 block: qHTS Assay for Inhibitors of Tyrosyl-DNA Phosphodiesterase (TDP1) | Tyrosyl-DNA phosphodiesterase 1 (Homo sapiens), Q9NUW8 | recombinant TDP1, AlphaScreen DNA substrate cleavage | Potency, µM (series often up to 130 µM), inactives show top-dose activity change, negative = inhibition, hits mostly inhibitors | 350,000 compounds, 0.28% hits | AID 485290, 2010; note: potency is the fitted concentration of half-maximal effect; nearly all actives have a fitted effect of over 40% in size
#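 Recombinant E. coli-expressed Tdp1 (1 nM) preincubated with compound 15 min at RT, then 5'-biotin/3'-phosphotyrosine-FITC DNA substrate (15 nM) added for 5 min. AlphaScreen beads (10 ug/ml) added, 10 min RT; tyrosine-FITC cleavage read as signal loss.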
# IL1B secr inh: qHTS for Inhibitors of Inflammasome Signaling: IL-1-beta AlphaLISA Primary Screen. 360,000 compounds, 4.7% hits. AID 743279, 2014. activity change, % at 57.5 µM. THP-1 LPS/ATP IL-1B secretion, AlphaLISA, 16 h; stronger effect = lower value; in the data active = activity change below about -50%; inconclusive = mostly about -30% to -49%
#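 Secreted IL-1B measured by AlphaLISA bead assay after 16 h compound exposure of THP-1 cells; compounds (final up to 57.5 uM) added 1 h before LPS (250 ng/mL) and ATP (1.25 mM) stimulation; lower signal means less secretion.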
# TDP1 cell noCPT: qHTS for Inhibitors of human tyrosyl-DNA phosphodiesterase 1 (TDP1): qHTS in cells in absence of CPT; DT40 Tdp1-/- hTDP1 cells, no CPT, ATP luminescence, 48 h; Potency, µM (top dose mostly 46.2 µM), inactives show at the top dose activity change, negative = growth inhibition, hits mostly inhibitors; 420,000 compounds, 15% hits; AID 686978, 2013; note: potency is the fitted concentration of half-maximal effect; nearly all actives have a fitted effect of over 55% in size
#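 Stably hTDP1-transfected Tdp1-null chicken DT40 cells were treated with library compounds minus camptothecin and grown for at least 48 hr at 37 °C, after which cellular ATP was quantified by luminescence.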
# CtBP-E1A blk: qHTS Assay for Inhibitors of the CtBP/E1A Interaction; CtBP / adenovirus E1A interaction (AlphaScreen); AlphaScreen GST-E1A/His-CtBP binding, 1536-well; stronger effect = lower value; activity change, % (test concentration not listed); 340,000 compounds, 0.49% hits; AID 651724, 2012; in the data active = activity change below about -65%; inconclusive = mostly about -30% to -63%
#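 Protein mix (5X: 125 nM each GST-E1A, His-CtBP) was incubated with pinned compound 2 h at 37 deg C in dark, in 50 mM Tris pH 8.0 buffer with 300 mM NaCl. Glutathione donor and nickel acceptor beads followed; AlphaScreen signal read after 1 h.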
# Six1-Eya2 inh: qHTS Assay for Inhibitors of the Six1/Eya2 Interaction. Homeobox protein SIX1 (Homo sapiens) + Protein phosphatase EYA2 (Homo sapiens), …. AlphaScreen GST-Six1/His-Eya2 binding, biochemical; stronger effect = lower value. activity change, % (no concentration beside the values). 360,000 compounds, 0.56% hits. AID 651725, 2012; in the data active = activity change below about -65%; inconclusive = mostly about -30% to -63%
# Target sequence (O00167 whole entry, looked up): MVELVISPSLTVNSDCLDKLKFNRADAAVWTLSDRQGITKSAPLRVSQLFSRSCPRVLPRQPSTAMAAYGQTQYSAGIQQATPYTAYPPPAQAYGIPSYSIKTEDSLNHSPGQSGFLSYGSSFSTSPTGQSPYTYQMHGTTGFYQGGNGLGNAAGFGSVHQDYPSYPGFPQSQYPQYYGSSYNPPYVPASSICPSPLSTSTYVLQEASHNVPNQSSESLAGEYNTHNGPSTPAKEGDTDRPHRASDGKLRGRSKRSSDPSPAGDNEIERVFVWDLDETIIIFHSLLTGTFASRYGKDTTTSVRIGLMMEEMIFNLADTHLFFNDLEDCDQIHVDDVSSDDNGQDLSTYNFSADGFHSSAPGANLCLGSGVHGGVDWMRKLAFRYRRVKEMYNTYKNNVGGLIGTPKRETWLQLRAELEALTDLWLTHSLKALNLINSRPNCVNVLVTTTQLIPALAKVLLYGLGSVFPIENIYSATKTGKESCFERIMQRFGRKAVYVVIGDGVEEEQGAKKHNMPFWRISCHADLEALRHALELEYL
# Target sequence (Q15475 whole entry, looked up): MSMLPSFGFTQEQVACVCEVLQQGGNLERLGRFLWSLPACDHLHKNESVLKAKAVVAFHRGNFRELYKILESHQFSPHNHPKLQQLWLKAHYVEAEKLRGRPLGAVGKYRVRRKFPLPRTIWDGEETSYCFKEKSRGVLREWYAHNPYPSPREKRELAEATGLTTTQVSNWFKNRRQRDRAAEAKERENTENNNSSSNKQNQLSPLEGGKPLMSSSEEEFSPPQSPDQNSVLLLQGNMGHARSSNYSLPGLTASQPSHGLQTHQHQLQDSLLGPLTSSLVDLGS
#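 Compounds are tested against tagged Six1 and Eya2 proteins bridged by glutathione donor and nickel acceptor beads; after a one-hour incubation at 37 °C without light, AlphaScreen emission is recorded.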
# TDP1 cell CPT: qHTS for Inhibitors of human tyrosyl-DNA phosphodiesterase 1 (TDP1): qHTS in cells in presence of CPT. chicken DT40 Tdp1-/-;hTDP1 cells + 20 nM CPT, ATP luminescence, 48 h. Potency, µM (titrated, usually from 46.2 µM), for the others: top-dose activity change, negative = growth inhibition, hits mostly inhibitors. 420,000 compounds, 12% hits. AID 686979, 2013; note: potency is the fitted concentration of half-maximal effect; nearly all actives have a fitted effect of over 55% in size
#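 Cell growth measured by CellTiter-Glo luminescence after a minimum 48 h, 37 C compound exposure with 20 nM CPT in Tdp1-knockout DT40 cells stably expressing hTDP1, seeded 400/well; qHTS titration format.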
# * marks the source's active call; other numbers are inactive results; ? = inconclusive; / = not tested or not shown; [ ] = another dose, or the depositor's remark. Unless noted, calls come from the whole dose curve; as a rule, active = well fitted curve in the direction sought with a large enough effect; inconclusive = small, poorly fitted or top-dose-only effect, or another doubt; inactive = no such curve, though single readings can be large; an effect the other way counts as inactive or inconclusive. % is set by controls: 0 for no effect and ±100 for the full control effect.
SMILES,TDP1 block,IL1B secr inh,TDP1 cell noCPT,CtBP-E1A blk,Six1-Eya2 inh,TDP1 cell CPT
COc1ccccc1CNS(=O)(=O)c1ccc(-c2cc(C(F)(F)F)on2)s1,8%,/,21µM*,/,/,23µM*
O=C(Nn1c(C2CCC2)nc2ccccc2c1=O)C1CCC1,1%,-9,-11%,0,10,-6%
COc1ccc(CN(C(=O)/C=C/c2ccccc2Cl)C2CCS(=O)(=O)C2)cc1 (stereo unspecified),/,0,23µM*,-13,-6,?
COc1ccc(C(CNC(=O)c2ccc(S(=O)(=O)N(C)C)cc2)N2CCCC2)cc1 (stereo unspecified),5%,-5,-21%,5,1,-21%
COc1ccccc1NC=C1C(=O)OC(C)(C)OC1=O,0%,-13,-14%,-2,5,1%
Cc1cccc(C)c1NC(=O)C1CCCN(S(=O)(=O)c2c(C)noc2/C=C/N(C)C)C1 (stereo unspecified),6%,/,?,/,/,16µM*
CCOC(=O)c1sc(NC(=O)c2nc3ncccn3n2)c(C(=O)OC(C)C)c1C,1%,/,-5%,/,/,-1%
CCOC(=O)c1c(C)[nH]c(C2=NNC(=Nc3ccc(OCC)cc3)SC2)c1C,10%,-52*,16µM*,-1,?,16µM*
CCOC(=O)c1c(NC(=O)CN2CCN(C(=O)C3CCCO3)CC2)sc(C)c1C (stereo unspecified),4%,-5,?,0,23,?
CCN(CC)c1ccc(NS(=O)(=O)c2ccc(-c3coc(C)n3)cc2)c(C)c1,9%,/,18µM*,/,/,16µM*
Cc1nc(-c2nc(CC(=O)NNC(=O)c3ccc(Cl)cc3)cs2)cs1,/,23,2%,3,-10,4%
CSc1ccccc1NC(=O)c1cc2ncc(Br)cn2n1,/,25,-15%,0,22,-25%
N/C(=N\OC(=O)CCCOc1ccccc1)c1ccccn1,-11%,1,12%,0,1,16%
Cc1nn2c(N3CCOCC3)cc(C(C)C)nc2c1-c1ccccc1,/,-13,-18%,6,-1,?
N#CCCN1CCN(CCC#N)CC1,2%,9,12%,7,3,0%
COc1ccc(CCN=C(N)NS(=O)(=O)c2ccc(C)c(C)c2)cc1OC,0%,-19,19%,-7,2,-5%
c1ccc(CN2CCN(C(c3ccccc3)c3nnnn3Cc3ccccc3)CC2)cc1 (stereo unspecified),1%,-58*,18µM*,-25,-1,?
CC(C)(C)c1cc[n+](-c2[nH]c(=O)sc2/C=N/NC(=O)c2ccccc2[O-])cc1,7%[0.0935 µM],-6,-8%,15,-1,-7%
C[C@H]1CN([C@@H](C)CO)S(=O)(=O)c2ccc(C#Cc3ccccn3)cc2O[C@H]1CN(C)Cc1ccc(F)cc1,/,-24,?,1,1,?
O=C(CSc1nnc(COc2ccc(Cl)cc2)o1)N1c2ccccc2CCc2ccccc21,3%,?,15µM*,-9,-1,?
C[C@]12c3[nH]c4ccc(Cl)cc4c3CCN1C(=O)[C@@H](CC(=O)NCCN1CCOCC1)C[C@@H]2C(=O)N1CCCCC1,1%[56.1 µM],-22,16µM*,2,1,?
CCCCn1c(=NC(=O)c2ccco2)c(C(=O)OCC)cc2c(=O)n3cccc(C)c3nc21,-1%,3,13µM*,-13,-7,?
O=c1c2ccccc2oc2ccc(NCCCn3ccnc3)cc12,/,-58*,?,-22,-18,?
Cc1snnc1C(=O)NC(=S)Nc1ccccc1,5%,14,13µM*,-7,1,-29%
CCN(CC)S(=O)(=O)N1CCC(C(=O)NCc2ccc(C)cc2)CC1,2%,-5,-15%,8,4,-8%
SMILES,TDP1 block,IL1B secr inh,TDP1 cell noCPT,CtBP-E1A blk,Six1-Eya2 inh,TDP1 cell CPT
Cc1csc(N/N=C/c2ccc(O)c([N+](=O)[O-])c2)n1,?,9,26µM*,?,?,18µM*
Cn1c(=O)n(CCCOc2ccc(Cl)cc2)c2ccccc21,-5%,-14,18µM*,6,2,15µM*
CN(Cc1ccccc1Cl)C(=O)c1cc2ccccc2o1,-9%,-22,?,-3,10,?
Cc1cccc(Nc2ncc(NC(=O)c3cccc(F)c3)c(Nc3cccc(C)c3)n2)c1,2%,/,5.8µM*,/,/,7.3µM*
COc1cccc(N(CC(=O)NCCSCc2ccc(C)cc2)S(C)(=O)=O)c1,/,13,?,/,7,?
CCC(c1nnc(SCC(=O)Nc2cccc(S(N)(=O)=O)c2)n1Cc1ccccc1)N(C)C (stereo unspecified),1%,0,7%,/,7,7%
CCOc1ccc(NC(=O)c2cnn3c(C(F)F)cc(-c4ccc(C)cc4)nc23)cc1,-3%,/,6%,/,/,4%
CCc1ccc2[nH]c(=O)c(CN(CCCN3CCOCC3)C(=O)Nc3ccc(F)cc3)cc2c1,4%,?,13µM*,-4,-5,?
O=C(C1CCN(c2nc3ccccc3[nH]2)CC1)N1CCN(c2ccccc2)CC1,5%,/,?,/,/,?
COc1cc(/C=N/NC(=O)c2nc(-c3ccccc3)n(-c3ccccc3)n2)ccc1O,2%,-3,-23%,?,?,5%
COc1ccc(C(O)c2nc(-c3ccc(N(C)C)cc3)cs2)cc1 (stereo unspecified),/,-7,18µM*,?,?,?
O=C(CSc1nnc(COc2ccccc2)o1)NCCc1ccccc1,-2%,0,7.3µM*,0,12,8.2µM*
Cc1[nH]c(=O)[nH]c(=O)c1NC(=O)CSc1ncccc1-c1nc2ccccc2[nH]1,3%,18,-9%,-7,-12,0%
Cc1cc2c(cc1C)N[C@]1(C[C@H]3CCCC(=O)N4CC[C@@H](C1)[C@@H]34)C(=NC(C)(C)CC(C)(C)C)N2,/,41,11µM*,1,?,18µM*
CN(C)c1ncnc2c1NC1=C(S2)C(=NCCCC(=O)O)CC(C)(C)C1,1%,-10,?,3,-8,21µM*
CCOC(=O)CC1(C)Oc2ccccc2N1S(=O)(=O)c1ccc(C)cc1 (stereo unspecified),/,0,?,1,5,21µM*
Cc1ccc(-c2cc(-c3ccc4c(c3)NC(=O)CO4)nc3c2COc2ccccc2-3)cc1,2%,/,4.1µM*,/,/,5.2µM*

# Bioassay records from PubChem BioAssay.
